# Source: the supplement of paper PMC10670038
# Structures can show the parent of a compound that is named as a salt. ± gives the standard deviation of the averaged measurements. Over roughly 2,000 compounds, “relative cell viability vs DMSO, compound + 0.2 uM CuET” has its median near 1; the lowest 2% begin near 0.25. The sample holds the lowest values, similar compounds and a random draw of the others, so the mix is not that of the screen.
# Tested on: TE10
# Assay: relative cell viability vs DMSO, compound + 0.2 uM CuET (fraction); TE10 is an esophageal squamous carcinoma line; higher = less cytotoxic
# Conditions: 2 µM; co-treatment: CuET (bis(diethyldithiocarbamate)copper) 0.2 uM; 48 h
# Description: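 TE10 ESCC cells (1,000/well, 384-well plates) were treated with Selleck bioactive library compounds at 2 uM combined with 0.2 uM CuET (copper diethyldithiocarbamate) for 48 h. Viability was read by CellTiter-Glo and expressed relative to DMSO wells. Two technical replicates (A, B).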
row,Compound,relative cell viability
1,C=CS(=O)(=O)NC1CCN(C(=O)CNc2cc(I)c(Cl)cc2OC)CC1 [K-Ras(G12C) inhibitor 9],0.699 ± 0.08
2,O=C(NOCC1CC1)c1ccc(F)c(F)c1Nc1ccc(I)cc1Cl,0.64 ± 0.17
3,Cc1cccc(-c2[nH]ncc2-c2ccc3ncccc3n2)n1,1.04 ± 0.0027
4,CC(C)(C)OC(=O)Nc1ccc(-c2cc(C(=O)NCCCCCCC(=O)NO)no2)cc1,0.244 ± 0.003
5,CN(C)c1ccc(C(=O)NCCCCCCC(=O)NO)cc1,0.322 ± 0.042
6,O=C(CCCCCCNC(=O)c1cnc(N(c2ccccc2)c2ccccc2)nc1)NO [Rocilinostat (ACY-1215)],0.8907 ± 0.0072
7,C[C@@H]1COC(Nc2ccc3ncnc(Nc4ccc(OCc5nccs5)c(Cl)c4)c3c2)=N1 [Varlitinib],1.04 ± 0.086
8,S=C=Nc1cccc(NC(=S)NCCCCNC(=S)Nc2cccc(N=C=S)c2)c1,1.2 ± 0.15
9,C=CC(=O)Nc1cccc(Sc2nc(Nc3ccc(N4CCN(C)CC4)cc3)ncc2Cl)c1,0.846 ± 0.02
10,C=CCn1c(=O)c2cnc(Nc3ccc(N4CCN(C)CC4)cc3)nc2n1-c1cccc(C(C)(C)O)n1,0.559 ± 0.038
11,CCn1c(=O)c(-c2ccc(-c3cncs3)cc2Cl)cc2cnc(Nc3ccc(N4CCN(C)CC4)cc3)nc21,0.183 ± 0.025
12,COc1cc2ncnc(Oc3cccc(NC(=O)Nc4cc(C(C)(C)C(F)(F)F)on4)c3)c2cc1OC,1.1 ± 0.061
13,COc1cc(OC)c(NC(=O)Nc2cc(C)on2)cc1Cl,1.1 ± 0.05
14,CCN1C(=CC(C)=O)Sc2ccc(OC)cc21,1.11 ± 0.11
15,CC(CCC(=O)NCCS(=O)(=O)O)C1CCC2C3C(O)CC4CC(O)CCC4(C)C3CCC12C (centres undefined) [Sodium Tauroursodeoxycholate (TUDC)],1.24 ± 0.12
16,O=C1C(Cl)=C(N2CCOCC2)C(=O)N1c1ccc(Cl)c(Cl)c1,1.17 ± 0.026
17,COc1ccc(/C=C/C(=O)C2(C(=O)/C=C/c3ccc(OC)c(OC)c3)CCCCC2)cc1OC,0.238 ± 0.01
18,COc1cc(/C=C/C(=O)O)ccc1O [Ferulic Acid],1.21 ± 0.12
19,COc1cc(/C=C/C(=O)CC(=O)/C=C/c2ccc(O)c(OC)c2)ccc1O [Curcumin],0.656 ± 0.023
20,O=C1c2c(O)cccc2C([C@@H]2O[C@H](CO)[C@@H](O)[C@H](O)[C@H]2O)c2cc(CO)cc(O)c21 (some centres undefined) [Aloin],1.1 ± 0.12

row,Compound,relative cell viability
1,N#Cc1ccc(COC[C@H]2O[C@@H](n3c(NCc4ccc(Cl)c(Cl)c4)nc4c(N)ncnc43)[C@H](O)[C@@H]2O)cc1,0.939 ± 0.0025
2,CCOc1ccccc1OC(c1ccccc1)C1CNCCO1 (centres undefined) [Reboxetine mesylate],1.2 ± 0.37
3,c1ccc(Cn2c(-c3ccc(OCC(C4CCNCC4)n4c(-c5ccccc5)nc5ccccc54)cc3)nc3ccccc32)cc1 (centres undefined) [Deltarasin],0.9797 ± 0.0069
4,CC1(C)C=C(CN2C/C(=C\c3ccc(F)cc3)C(=O)/C(=C/c3ccc(F)cc3)C2)C(C)(C)N1O,0.216 ± 0.0066
5,CC(C)(C)Cn1c(N)nc2ccc(-c3[nH]c(C(C)(C)C)nc3-c3ccc(F)cc3)nc21,1.34 ± 0.083
6,CCOC(=O)C1=C(C)NC(C)=C(C(=O)OCC)C1c1ccccc1/C=C/C(=O)OC(C)(C)C [Lacidipine],0.785 ± 0.011
7,COc1ccc(COc2ccc(Cc3cnc(N)nc3N)cc2OC)cc1,1.024 ± 0.0044
8,Cn1c(=O)cc(N2CCC[C@@H](N)C2)n(Cc2cc(F)ccc2C#N)c1=O [Trelagliptin],1.17 ± 0.22
9,CC(C=CC(=O)NO)=CC(C)C(=O)c1ccc(N(C)C)cc1 (centres undefined) [Trichostatin A (TSA)],0.177 ± 0.0076
10,CN(C(Cc1ccc(OS(=O)(=O)c2cccc3cnccc23)cc1)C(=O)N1CCN(c2ccccc2)CC1)S(=O)(=O)c1cccc2cnccc12 (centres undefined),0.992 ± 0.046
11,CC(NC(=O)C(O)c1cc(F)cc(F)c1)C(=O)NC1C(=O)N(C)c2ccccc2-c2ccccc21 (centres undefined),1.07 ± 0.058
12,CC(C)OC(=O)C1=CN(C(=O)c2ccc(F)c(F)c2)CC(C)(C)c2c1[nH]c1ccccc21,1.13 ± 0.041
13,O=C(/C=C/c1ccc2ccccc2n1)c1ccncc1,0.186 ± 0.037
14,NNC(=O)c1ccncc1 [Isoniazid],1.1 ± 0.14
15,O=C(NNc1ccccc1)c1ccncc1,1.06 ± 0.18
16,Cn1c(=O)cc(N2CCC[C@@H](N)C2)n(Cc2ccccc2C#N)c1=O [Alogliptin],1.1 ± 0.21
17,NCc1c[nH]c(=S)n1[C@@H]1CCc2c(F)cc(F)cc2C1 [(R)-Nepicastat HCl],1.121 ± 0.0038
18,CN(C)CCSSCCNC(=O)C1CCN(C(=O)CSc2ccc(Cl)cc2)CC1,1.05 ± 0.11
19,Cc1cc(N2CCOCC2)cc2[nH]c(-c3c(NCC(O)c4cccc(Cl)c4)cc[nH]c3=O)nc12 (centres undefined),0.799 ± 0.15
